Shown are actives, neighbours in structure and some others; about 1.6% of the full set was active somewhere.
KCNQ2 enhance – KCNQ2 (rat) channel potentiation. B-score at 10 µM. CHO-K1 KCNQ2, FluxOR thallium flux fluorescence; active compounds read high. AID 2239. 310,000 compounds, 0.54% hits. O88943;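 active = fluorescence ratio B-score at least 3 SD of library B-scores, with initial fluorescence B-score within 3 of them, cut at about 5.3 in these data; same plate scores as AID 2156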;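 also: B-score of peak minus minimum over baseline fluorescence ratio after K+ and Tl+ stimulus; positive B-score means potentiation of KCNQ2 with more thallium influx and brighter signal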
KCNQ2 inh – inhibitors of rat KCNQ2 potassium channel; B-score at 10 µM; O88943; CHO-K1 KCNQ2, FluxOR thallium flux, 20 min; active compounds read low; 310,000 compounds, 1.1% hits;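 active = fluorescence ratio B-score at most minus 3 library SDs, with starting brightness B-score within 2 library SDs, cut at about -5.5 in these data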
Kir21 conf inh – confirmation of mouse Kir2.1 potassium channel inhibitors; shares compounds with KCNQ2 enhance; Kir2.1-expressing cells, FluxOR thallium flux fluorescence; active compounds read low; Tl flux remaining, % of negative control (active compounds read low), % at 10 µM; 2,300 compounds, 41% hits;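 active = Primary-screen hit whose thallium flux fell at least 3 control SD below untreated wells in both duplicates, with normal baseline fluorescence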
Target sequence (P35561 whole entry, looked up): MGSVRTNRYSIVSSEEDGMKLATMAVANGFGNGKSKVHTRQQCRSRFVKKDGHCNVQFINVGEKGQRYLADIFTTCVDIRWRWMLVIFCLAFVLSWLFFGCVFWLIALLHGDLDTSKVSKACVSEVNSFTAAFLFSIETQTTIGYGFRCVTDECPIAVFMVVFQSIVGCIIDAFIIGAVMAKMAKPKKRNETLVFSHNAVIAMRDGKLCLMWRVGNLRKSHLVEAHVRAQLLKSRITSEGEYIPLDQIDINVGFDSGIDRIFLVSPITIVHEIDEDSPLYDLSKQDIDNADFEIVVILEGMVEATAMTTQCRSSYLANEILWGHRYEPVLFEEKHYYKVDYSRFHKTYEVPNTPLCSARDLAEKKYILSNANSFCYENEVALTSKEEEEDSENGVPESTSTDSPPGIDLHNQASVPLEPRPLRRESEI
HEK293 ctr – counter-screen for Kir2.1 inhibitors: effect in parental HEK293 cells; shares compounds with KCNQ2 enhance; FluxOR thallium flux fluorescence; 0% = unstimulated blank wells; FluxOR signal as % of negative control (100 = no effect), % at 10 µM; 2,300 compounds, 19% hits; AID 2105;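 active = dye signal at least 3 control SD above or below untreated wells in both duplicates, raw fluorescence within 3, either direction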;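 also: percent is based on the flux ratio of peak minus minimum fluorescence over baseline F0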
CHO-K1 Tl ctr – parental CHO-K1 activity in KCNQ2 potentiator counter-screen | shares compounds with KCNQ2 enhance | parental CHO-K1 cells, FluxOR thallium flux fluorescence; zero = vehicle mean+3SD, 100% = vehicle-minus-blank window | activity increase over 3SD of controls, % at 10 µM | 1,200 compounds, 43% hits | AID 2282;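 active = signal rise of at least 3 SD above the untreated control mean, in both duplicate wells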;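 also: counter screen of KCNQ2 potentiator hits so any rise reflects channel-independent effects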
KCNQ1 sel pot – human KCNQ1 counter-target activity of KCNQ2 potentiators; shares compounds with KCNQ2 enhance; CHO KCNQ1 stable, FluxOR thallium flux fluorescence; beyond 3SD, as % of vehicle-control signal; activation over 3SD threshold, % at 10 µM; 1,200 compounds, 28% hits;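 active = fluorescence ratio rise of at least 3 SD of vehicle wells above their mean, in both replicate wells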
KCNQ2 pot confirm – rat KCNQ2 channel potentiator confirmation; shares compounds with KCNQ2 enhance; CHO-KCNQ2 cells, FluxOR thallium flux fluorescence; 1,200 compounds, 68% hits; potentiation, less the hit threshold, % at 10 µM;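 active = fluorescence ratio rising 3 SD or more over the vehicle control mean in both replicates, plus primary screen hit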;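 also: peak minus minimum thallium fluorescence divided by baseline after K/Tl stimulus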
Kir21 spec – tests whether KCNQ2 potentiators also affect mouse Kir2.1; HEK293 Kir2.1, FluxOR thallium flux fluorescence; shares compounds with KCNQ2 enhance; 1,200 compounds, 2% hits; AID 2345; activity over 3SD threshold, % at 10 µM;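 active = fluorescence ratio rise of at least 3 SD above the vehicle-control mean, seen in both replicates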
KCNQ2 W236L pot – rat KCNQ2 W236L mutant potentiation by KCNQ2 potentiators; shares compounds with KCNQ2 enhance; CHO KCNQ2-W236L, automated patch clamp current; current increase over 3SD of negative controls (%), active compounds read high, % at 25 µM; 940 compounds, 10% hits;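 active = current increase at least 3 SD of the untreated controls above them in both duplicate recordings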
Numbers stand for hits; – = inactive; · = not tested or not shown.

SMILES	KCNQ2 enhance	KCNQ2 inh	Kir21 conf inh	HEK293 ctr	CHO-K1 Tl ctr	KCNQ1 sel pot	KCNQ2 pot confirm	Kir21 spec	others
CC1(C)CC(=O)c2cn3nc(C(F)(F)F)nc3nc2C1	·	–	·	·	·	·	·	·
Nc1nc(CSc2ccccn2)nc(Nc2ccccc2)n1	5.53	–	–	–	–	–	–	–
Cc1ccc(-c2cc(-c3n[nH]c(=S)o3)c3ccccc3n2)cc1	14	–	–	486%	47	–	168	–	KCNQ2 W236L pot=–
O=C(Nc1ccc(Oc2cccc3ccccc23)cc1)c1ccco1	6.4	–	–	–	–	–	–	–	KCNQ2 W236L pot=–
CCOC(=O)C1=C(c2ccccc2)NC(=O)NC1c1cc(Cl)c(O)c(OC)c1 (configuration not stated)	·	–	·	·	·	·	·	·
COc1ccccc1C(CCNCc1ccccc1)c1ccc(OC(C)C)cc1 (configuration not stated)	·	–	58.5%	–	·	·	·	·
Cc1cc(OC(C)C(=O)NNC(=O)Nc2ccc(F)cc2F)cc(C)c1Cl (configuration not stated)	7.5	–	–	–	–	–	–	–	KCNQ2 W236L pot=–
Cc1sc2nc[nH]c(=O)c2c1-c1ccc(F)cc1	–	–	·	·	·	·	·	·
COc1ccc(-c2nnc(Nc3nc4c(OC)cccc4s3)o2)c(OC)c1	–	–	·	·	·	·	·	·
O=C(COc1ccccc1)Nc1nnc(-c2ccc3c(c2)CCCC3)o1	·	–	·	·	·	·	·	·
CCC(C)Sc1cccc(-c2nc3ccc(C)cn3c2NCc2ccccc2)c1 (configuration not stated)	·	–	·	·	·	·	·	·
Cc1cc(NC(=O)COc2ccc(C(C)(C)C)cc2)no1	–	–	·	·	·	·	·	·
COCCCNC(=O)c1ccc(S(=O)(=O)c2ccc(Cl)cc2)c(NC(C)=O)c1	–	–	·	·	·	·	·	·
CCCNC(=O)NC(=O)CN1C(=O)NC(C)(c2ccc3ccccc3c2)C1=O (configuration not stated)	–	–	·	·	·	·	·	·
Cc1oc2ccc(O)c(CN(C)C)c2c1C(=O)c1ccccc1	·	–	·	·	·	·	·	·
Cn1cc(Br)c(C(=O)NC(=S)Nc2ccc(S(N)(=O)=O)cc2)n1	·	–	·	·	·	·	·	·
COC(=O)CN(c1ccc(F)cc1)S(=O)(=O)c1ccccc1	–	–	·	·	·	·	·	·
Fc1cccc(/C=N/Nc2cc(N3CCOCC3)ncn2)c1	–	–	·	·	·	·	·	·
Cc1ccc(NC2CCCN(C(=O)C3CCCC3)C2)cc1C (configuration not stated)	–	–	·	·	·	·	·	·
COc1cccc(C2CC(c3ccccc3Cl)n3nc(N)nc3N2)c1 (configuration not stated)	–	–	·	·	·	·	·	·
CCS(=O)(=O)c1ncc(Cl)c(C(=O)Nc2ccc(S(=O)(=O)N(C)c3ccccc3)cc2)n1	·	–	·	·	·	·	·	·
COc1ccccc1CCC(=O)NNC(=O)c1ccc(Br)cc1	–	–	·	·	·	·	·	·
COc1ccc(CCC(C)NCc2cccc(Br)c2)cc1 (configuration not stated)	·	–	24.0%	–	·	·	·	·
CCN1CCN(c2nc(C)c3c(n2)CC(C)CC3=O)CC1 (configuration not stated)	–	–	·	·	·	·	·	·
Cc1ccc(CSCCNS(=O)(=O)c2ccc([N+](=O)[O-])cc2)cc1	·	–	·	·	·	·	·	·
SMILES	KCNQ2 enhance	KCNQ2 inh	Kir21 conf inh	HEK293 ctr	CHO-K1 Tl ctr	KCNQ1 sel pot	KCNQ2 pot confirm	Kir21 spec	others
Nn1c(SC/C=C/c2ccccc2)nnc1-c1ccco1	–	–	·	·	·	·	·	·
Cc1ccc(OC(C)C(=O)N=Nc2c(O)[nH]c3ccc([N+](=O)[O-])cc23)cc1 (configuration not stated)	·	–	·	·	·	·	·	·
COc1cc(F)ccc1S(=O)(=O)n1c(C)nc2ccccc21	·	–	52%	–	·	·	·	·
CC[n+]1c(/C=C/c2ccc(OC)c(OC)c2)ccc2ccccc21	·	–	·	·	·	·	·	·
CC(C)CNC(=S)NC(=O)c1ccc([N+](=O)[O-])cc1	–	–	·	·	·	·	·	·
CC(C)C[C@H](N)c1nnc(S(=O)(=O)Cc2cccc(F)c2)o1	·	–	72.5%	–	·	·	·	·
Cc1ccc(C)c(/C=C/C(=O)c2ccccc(=O)c2O)c1	18	–	–	144%	33	36	–	–	KCNQ2 W236L pot=–
COc1ccc(C(=O)CN2Cc3ccccc3C2=N)cc1	–	–	24%	–	·	·	·	·
Cc1ccc(C(=O)Nc2ccc(N3CCN(C(=O)c4cccs4)CC3)cc2)c(Cl)c1	·	–	·	·	·	·	·	·
CC(=O)OC1C2CCC1C([N+]1(C)CCCCC1)CC2 (configuration not stated)	–	–	·	·	·	·	·	·
Cc1cccc(/C=C2/S/C(=N/N=C3\CC4CCC3(C)C4(C)C)NC2=O)c1 (configuration not stated)	21	–	–	–	–	–	–	–	KCNQ2 W236L pot=–
COc1cc(/C=N/NC(=O)c2ccc(CSc3nncn3C)cc2)cc(OC)c1O	–	–	·	·	·	·	·	·
N#CC(Cc1ccccc1OC(F)F)c1nc2ccccc2[nH]1 (configuration not stated)	·	–	·	·	·	·	·	·
O=C(N/N=C/c1ccccn1)c1cc(-c2ccccc2)nc2ccccc12	11	–	–	–	222	81	13	–	KCNQ2 W236L pot=–
CC(=O)Oc1ccc(/C=N/NC(=O)CCSc2ccccc2)cc1	–	–	·	·	·	·	·	·
CCCn1cnc2c1c(=O)n(CCCCC(C)=O)c(=O)n2C	·	–	·	·	·	·	·	·
Cc1ccc(S(=O)(=O)Nc2cccc3cccnc23)cc1	·	–	·	·	·	·	·	·
COc1ccc(C(=O)CC(c2ccccc2)C2C(=O)CCCC2=O)cc1 (configuration not stated)	–	–	·	·	·	·	·	·
CCOC(=O)C1C(=O)C=C(c2cccs2)CC1c1ccccc1 (configuration not stated)	·	–	·	·	·	·	·	·
CCOC(=O)c1c(NC(=O)c2ccccc2N(C)S(=O)(=O)c2ccccc2)sc2c1CCCC2	·	–	·	·	·	·	·	·
C#CCNC(=O)C1=C[C@@H](C2CC2)C[C@@H](OCc2ccc(CO)cc2)O1	–	–	51.0%	–	·	·	·	·
Nc1ccccc1C(=O)NNC1=C(C(=O)C(F)(F)F)CCC1	6.8	–	–	–	18	–	–	–	KCNQ2 W236L pot=–
CC(Oc1ccccc1)c1ccnn1S(=O)(=O)c1ccccc1 (configuration not stated)	·	–	52.0%	–	·	·	·	·
Cc1cccc(CN2CCc3c([nH]c4ccccc34)C2)c1	–	–	43.0%	–	·	·	·	·
COc1cccc(C(=O)C(C#N)=C(SC)SC)c1	·	–	·	·	·	·	·	·
Cc1ccc2nc(NCc3ccccc3)[nH]c2c1	·	–	22%	–	·	·	·	·
Cc1ccc(Nc2cc(C)nc3ccc(C)cc23)cc1	–	–	48.5%	–	·	·	·	·
Cc1ccc(C(OCC(O)CNCc2ccc(F)cc2)c2ccccc2)cc1 (configuration not stated)	·	–	33.5%	–	·	·	·	·
CCN1CCN(Cc2nnc(-c3ccc(C)cc3)o2)CC1	·	–	·	·	·	·	·	·
CC1(C)CC(=O)c2c(oc3ccc(NS(=O)(=O)c4cccc5cccnc45)cc23)C1	–	–	·	·	·	·	·	·

Bioassay records deposited in PubChem by Johns Hopkins Ion Channel Center.
